Data on nine compounds can be found in ChEMBL document CHEMBL4513139, “CO-ADD screening of University of Strathclyde (UK) compounds”.

Measured potencies and affinities stand elsewhere.

One assay deals with Staphylococcus aureus. The note with it: Concentration 32 ug.mL-1; ASSAY_TEST Inhibition of Bacterial Growth; detection method Absorption (OD600); MEDIA CAMHB; plate type 384well; NBS; CORNING #3640; time 18 hr.
For another assay, the system named is Escherichia coli. As to conditions: Concentration 32 ug.mL-1; ASSAY_TEST Inhibition of Bacterial Growth; detection method Absorption (OD600); MEDIA CAMHB; plate type 384well; NBS; CORNING #3640; time 18 hr.

As to `COc1cccc(C(=N)Nc2cc(C(=O)Nc3cc(C(=O)Nc4cn(CCCN(C)C)cn4)n(C)c3)n(C)c2)c1.O=C(O)C(F)(F)F.O=C(O)C(F)(F)F`, the Inhibition (as a rule, the change of the read-out against control, counted positive when it falls) is reported as 18.77% in the assay with Staphylococcus aureus and -11.88% with Escherichia coli.

Consider `COc1cccc(C(=N)Nc2cc(C(=O)Nc3cc(C(=O)Nc4cc(C(=O)NCCCN5CCOCC5)n(C)c4)n(C)c3)n(C)c2)c1.O=C(O)C(F)(F)F.O=C(O)C(F)(F)F`, for which the Inhibition in the assay with Staphylococcus aureus is 26.72%; in the assay on Escherichia coli, -6.36%.

For the compound `Cc1ccc(S(=O)(=O)NCCc2cn(Cc3cnc(C)nc3N)nn2)cc1`, the Inhibition is reported as 16.06% in the assay on Staphylococcus aureus and -13.92% in the assay with Escherichia coli.

With `Cn1cc(NC(=O)c2cc(NC(=O)c3sc(N)nc3C(F)(F)F)cn2C)cc1C(=O)NCCC(=N)N.O=C(O)C(F)(F)F`, the results for the Inhibition with Staphylococcus aureus and in the assay with Escherichia coli were -17.29% and -25.01%, respectively.

As to `CCOC(=O)CCC(NC(=O)c1ccc(NCc2cn(Cc3cnc(C)nc3N)nn2)cc1)C(=O)OCC` (stereo not drawn), the values for the Inhibition in the assay with Staphylococcus aureus and in the assay on Escherichia coli were -1.1% and -21.48%, respectively.

Turning to `Cc1ncc(CNc2ccc(C(C)(C)C)cc2)c(N)n1`, the Inhibition is -2.14% with Staphylococcus aureus and -7.27% with Escherichia coli.

As to `COc1ccc(CC(=O)Nc2cc(C(=O)Nc3cc(C(=O)Nc4cn(CCCN(C)C)cn4)n(C)c3)n(C)c2)cc1.O=C(O)C(F)(F)F`, the Inhibition is 6.27% with Staphylococcus aureus and -5.32% in the assay on Escherichia coli.

Consider `COc1cccc(C(=O)Nc2cc(C(=O)Nc3cc(C(=O)Nc4cn(CCCN(C)C)cn4)n(C)c3)n(C)c2)c1.O=C(O)C(F)(F)F`, for which the values for the Inhibition in the assay on Staphylococcus aureus and in the assay on Escherichia coli were 20.04% and -11.39%, respectively.

As for `CN(C)CCCNC(=O)c1cc(NC(=O)c2cc(NC(=O)c3cc4ccccc4cn3)cn2C)cn1C.O=C(O)C(F)(F)F`, the Inhibition in the assay with Staphylococcus aureus is reported as 20.5%; in the assay with Escherichia coli, -10.84%.
